# Results as given in PubChem BioAssay (NCATS).
# Inconclusive results are not listed. Entries that show only a call come without a potency. Activity calls are given as the source filed them. The call rests on the fitted dose curve; in most records, active means well fitted inhibition curve with a large enough effect; inconclusive means small, poorly fitted or top-dose-only effect; inactive means no such curve, though single readings can be large or run the other way.
# Experiments:
# [1] = system: Zika virus NS2B-NS3 protease (unlinked complex); assay: Primary screen GU Rhodamine qHTS for Zika virus inhibitors: Unlinked NS2B-NS3 protease assay (AID 1347159); further: nearly all actives have a fitted effect of over 60% in size; further: potency means the concentration at half of the fitted maximal effect
# Procedure, shortened: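 Noncovalent NS2B hydrophilic domain–NS3 protease domain complex (25 nM) preincubated 15 min at room temperature with compounds (up to 114 microM) in 10 mM Tris-HCl pH 8.0, 0.01% Tween 20; 1.5 microM Rhodamine110 substrate added, fluorescence change over 15 min fitted to Hill equation.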
# [2] = system: Zika virus NS2B-NS3 protease (linked construct); assay: Primary screen NINDS Rhodamine qHTS for Zika virus inhibitors (AID 1347160); further: nearly all actives have a fitted effect of over 55% in size; further: potency means the concentration at half of the fitted maximal effect
# Procedure, shortened: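 Purified linked NS2B-NS3 protease (NS2B hydrophilic domain joined to NS3 protease by flexible linker), 25 nM in 10 mM Tris-HCl pH 8.0, 0.01% Tween 20. Compounds titrated, 15 min preincubation at room temperature; 1.5 microM Rhodamine110 substrate, FITC fluorescence change over 15 min.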
# [3] = Tertiary RLuc qRT-PCR qHTS assay for Zika virus inhibitors (AID 1347169); further: nearly all actives have a fitted effect of over 55% in size; further: potency means the concentration at half of the fitted maximal effect
# Procedure, shortened: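 Inhibition of ZIKV-RLuc replication in Vero cells, read as Renilla luminescence 1-1.5 hrs after live-cell substrate addition, following 48-72 hrs infection at MOI 1-2 in presence of compound.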
# [4] = Confirmatory screen NINDS Rhodamine qHTS for Zika virus inhibitors (AID 1347161);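 further: purified Zika NS2B-NS3 protease with linked NS2B cofactor domain and Rhodamine110 peptide substrate; series mostly up to about 110 µM; nearly all actives have a fitted effect of over 60% in size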
# Procedure, shortened: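 Rhodamine110-peptide cleavage (1.5 µM substrate) by 25 nM linked NS2B-NS3 enzyme at pH 8.0 (Tris, Tween 20), after 15 min RT preincubation with compounds; 15-min fluorescence change normalized to controls and Hill-fitted.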
compound,measurement,setting,value
O=C1OCc2cc3cccc(O[C@@H]4O[C@H](CO)[C@@H](O)[C@H](O)[C@H]4O)c3c(O)c21,Potency,[1],inactive
same,Potency,[2],11.2 µM (active)
same,Potency,[3],inactive
C/C=C/C=C/C(O)=C1\C(O)=C(C)C(=O)[C@@]2(C)OC(=O)[C@@](C)(NC(=O)/C=C/C(=O)O)[C@@H]12,Potency,[1],inactive
same,Potency,[2],inactive
O=C(O)c1cc(-c2c(-c3ccccc3)nn3ccccc23)n[nH]c1=O,Potency,[2],inactive
Cc1cc(C)c(CNC(=O)c2cc(-c3ccc(CN4CCOCC4)cc3)cc3c2cnn3C2CCCC2)c(=O)[nH]1,Potency,[2],inactive
CCCCc1nc2cc(/C=C/C(=O)NO)ccc2n1CCN(CC)CC,Potency,[1],inactive
same,Potency,[2],inactive
O=[N+]([O-])c1cccc2[nH]c(CNc3nc(N4CCOCC4)nc4c3ncn4-c3ccsc3)nc12,Potency,[1],89.1 µM (active)
same,Potency,[2],inactive
same,Potency,[3],117 nM (active)
CC(C)CC(=O)OC1OC=C(CO[C@@H]2O[C@H](CO)[C@@H](O)[C@H](O)[C@H]2O)C2CC(O)C(O)(CO)C12 (stereo partly specified),Potency,[1],inactive
same,Potency,[3],inactive
C/C=C/C1=CC2=C(CO1)C(=O)C(C)(O)C(OC(=O)c1c(C)cc(OC)cc1O)C2 (stereo unspecified),Potency,[4],inactive
C=C1C(=O)O[C@H]2C1[C@H](OC(=O)/C(=C/CO)COC(=O)/C(C)=C/CO)CC(=C)[C@@H]1CC(=O)[C@@H](C)[C@@H]12 (stereo partly specified),Potency,[3],inactive
